This is an account of results in PubChem BioAssay (NCI).

Test [1] can be described thus: NCI Yeast Anticancer Drug Screen. Data for the rad50 strain (AID 155).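 Further: 0% = growth of vehicle-only cultures of the same strain.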 To be noted: S. cerevisiae rad50 strain growth inhibition; at 50.0 µM; active compounds read high. The gist of the method:
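DNA repair mutant yeast, compound exposure, growth read-out; inhibition is taken relative to vehicle.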

Test [2] can be described thus: NCI Yeast Anticancer Drug Screen. Data for the mec2-1 strain (AID 157). To be noted: S. cerevisiae mec2-1 strain, at 50.0 µM, active compounds read high. The gist of the method: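 Using mec2-1 yeast: add compound, measure growth, express inhibition versus vehicle-treated cultures.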
Test [3] in a line: NCI Yeast Anticancer Drug Screen. Data for the sgs1 mgt1 strain (AID 161).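 Further: 0% = growth of cultures given vehicle only.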 The note with it: S. cerevisiae sgs1 mgt1 strain, at 50.0 µM, active compounds read high. In short, it runs like this:
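This yeast growth screen uses a strain with defined DNA-repair lesions; compound-treated growth is compared with vehicle-treated growth.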

Test [4] can be described thus: NCI Yeast Anticancer Drug Screen. Data for the cln2 rad14 strain (AID 165).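 Further: 0% = growth equal to vehicle treated cultures.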 The note with it: S. cerevisiae cln2 rad14 strain, at 50.0 µM, active compounds read high. In short, it runs like this:
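Yeast strain cln2 rad14, bearing defects in cell cycle control and DNA repair, serves as the test system; values reflect growth inhibition compared with vehicle.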

Test [5] is described as follows: NCI Yeast Anticancer Drug Screen. Data for the bub3 strain (AID 167). To be noted: S. cerevisiae bub3 mutant strain, at 50.0 µM, active compounds read high. The gist of the method: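 In this screen, a yeast mutant lacking normal mitotic checkpoint function is challenged with compound. Relative growth versus vehicle gives the inhibition value.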
A short description of test [6]: NCI Yeast Anticancer Drug Screen. Data for the mlh1 rad18 strain (AID 175). The note with it: S. cerevisiae mlh1 rad18 strain growth inhibition; at 50.0 µM; active compounds read high. The gist of the method:
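Steps: expose repair-defective yeast to compound; measure growth; express inhibition against vehicle-treated controls.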

Compounds without any hit were thinned out: in the full panel of roughly 79,000, 15% have a hit. Values without a mark were called inactive. Calls of active or inactive are those of the source. No stated cut-off is given here; in the data, active means growth inhibition above about 70%; inactive means the rest.

As to `CCOC(=O)C1CC=CCC1C(=O)OCC` (stereo unspecified), the growth inhibition in test [1] was -5.25%; in test [2], -7.5%; in test [3], 0.5%; in test [4], 2.55%; in test [5] it was 1.3%; in test [6], -19.5%.

On to `C=C1c2[nH]c3ccccc3c2CC(C(=O)O)N1C(O)c1ccc(S(=O)(=O)O)cc1` (stereo unspecified), for which the growth inhibition in test [1] is 11.5%; in test [2], -7.95%; in test [3], -3.5%; in test [4] it was -45.6%; in test [5] it was -8.05%; in test [6] it was 3.75%.

`CNC1=C(Sc2ccc(C)cc2)C(=O)c2ccccc2C1=O`: the growth inhibition was -4.9% in test [1]; 1.8% in test [2]; 5.4% in test [3]; -0.45% in test [4]; -9.05% in test [5]; -8.7% in test [6].

As for `N/N=C1/C(=N/O)CCc2nonc21`, the growth inhibition was 6.15% in test [1]; 6.5% in test [2]; 3.5% in test [3]; -8.3% in test [4]; -7.45% in test [5]; -27.1% in test [6].

With `O=C(O)C1C(CCl)=C1CCl`, the growth inhibition in test [1] is -15.8%; in test [2], 20.7%; in test [3], 2.35%; in test [4] it was -11.3%; in test [5], 4.7%; in test [6], -2.9%.

Regarding `N=C(N)c1cccc(NC(=O)CCc2ccccc2)c1`, the growth inhibition in test [1] is -7.3%; in test [2] it was -14.6%; in test [3], -17.8%; in test [4], -29.1%; in test [5], 0.95%; in test [6] it was 1.9%.

For the compound `Cc1ccc(C)c(OC(=O)NC2CCCCC2)c1`, the growth inhibition was -4.9% in test [1]; -15.1% in test [2]; -15.1% in test [3]; -57.6% in test [4]; 0% in test [5]; -19.9% in test [6].

As for `CC(=O)OC(C)C1(C)CCC2CCCC(C)(C)C2C1` (stereo unspecified), the growth inhibition in test [1] was -6.4%; in test [2] it was -5.15%; in test [3] it was -11.9%; in test [4], 0.7%; in test [5], 9.45%; in test [6] it was -13.7%.

Regarding `Cc1ccc(S(=O)(=O)NN=C2CC3C4CCC5C4CC3C25)cc1` (stereo unspecified), the growth inhibition in test [1] was 21.9%; in test [2], -4.5%; in test [3] it was 15.9%; in test [4], 12%; in test [5] it was -13.5%; in test [6], 7.1%.

With `C=CCC1CCC/C1=N\O` (stereo unspecified), the growth inhibition is -13.4% in test [1]; 10.4% in test [2]; 17.3% in test [3]; -12.2% in test [4]; -3.15% in test [5]; 3.9% in test [6].

`Oc1c(CNCc2ccccc2)cc(CNCc2ccccc2)c(O)c1CNCc1ccccc1`: the growth inhibition is 5.3% in test [1]; 8.85% in test [2]; -4.8% in test [3]; 3.2% in test [4]; 17.3% in test [5]; -14.8% in test [6].

Turning to `C=CCc1ccc(OC(=O)Nc2cccc(OC)c2)c(OC)c1`, the growth inhibition in test [1] was 74.5% (active); in test [2], 86.8% (active); in test [3], 73.9% (active); in test [4], -7.45%; in test [5], 53.9%; in test [6] it was 68.8%.

As to `Cc1cccc(C(=O)O)c1-c1c(C)cccc1C(=O)O`, the growth inhibition in test [1] was 13.3%; in test [2], -5.95%; in test [3], -6.8%; in test [4], 3.05%; in test [5], 0.8%; in test [6], 12.9%.

Turning to `O=C(O)c1cccc(N=Nc2ccccc2)c1O`, the growth inhibition in test [1] is 22.1%; in test [2], -12.4%; in test [3], 4.65%; in test [4], -7.1%; in test [5], 6.05%; in test [6] it was 10.7%.

Consider `CCCC1CCCC12CCc1ccccc1C2=O` (stereo unspecified), for which the growth inhibition in test [1] was 15.3%; in test [2], -6.15%; in test [3], -11.1%; in test [4] it was 10.1%; in test [5], -5.8%; in test [6] it was 1.15%.

As for `CC(C)CN1CC(C)C(=O)NC1=O` (stereo unspecified), the growth inhibition in test [1] was 1.4%; in test [2], -3.4%; in test [3] it was -2.45%; in test [4], 3.85%; in test [5] it was 1%; in test [6], 5.4%.

Turning to `CC1(C)OCC(C2OC3OC(C)(C)OC3C2OP(=O)(N2CC2)N2CC2)O1` (stereo unspecified), the growth inhibition in test [1] was -16.1%; in test [2], -31.4%; in test [3], -38.9%; in test [4], -49.2%; in test [5], -70.8%; in test [6] it was -73.4%.

For the compound `CC(=O)CC(=NCC(O)CN=C(CC(C)=O)c1ccccc1)c1ccccc1.[Cu]` (stereo unspecified), the growth inhibition in test [1] was 10.4%; in test [2], 8.55%; in test [3], 5.9%; in test [4], -18.7%; in test [5], -11.3%; in test [6], 25.4%.

In the case of `Clc1ccc(C2OCCO2)cc1`, the growth inhibition is 12.2% in test [1]; 3.95% in test [2]; 11.2% in test [3]; 3.35% in test [4]; -0.35% in test [5]; 14.3% in test [6].

Consider `C1CCOC2(CCC3(CC2)OCCCCO3)OC1`, for which the growth inhibition was -16.5% in test [1]; 2.55% in test [2]; -18.2% in test [3]; -44.2% in test [4]; -10.2% in test [5]; -39.4% in test [6].

Turning to `Cc1ncc([N+](=O)[O-])n1CCCl`, the growth inhibition is -1.8% in test [1]; 12.2% in test [2]; 3.35% in test [3]; -27.2% in test [4]; -0.15% in test [5]; -4.35% in test [6].
